This is an account of results in the supplement of paper PMC11555231.

PADI4, Q9UM07, sequence (Q9UM07 whole entry): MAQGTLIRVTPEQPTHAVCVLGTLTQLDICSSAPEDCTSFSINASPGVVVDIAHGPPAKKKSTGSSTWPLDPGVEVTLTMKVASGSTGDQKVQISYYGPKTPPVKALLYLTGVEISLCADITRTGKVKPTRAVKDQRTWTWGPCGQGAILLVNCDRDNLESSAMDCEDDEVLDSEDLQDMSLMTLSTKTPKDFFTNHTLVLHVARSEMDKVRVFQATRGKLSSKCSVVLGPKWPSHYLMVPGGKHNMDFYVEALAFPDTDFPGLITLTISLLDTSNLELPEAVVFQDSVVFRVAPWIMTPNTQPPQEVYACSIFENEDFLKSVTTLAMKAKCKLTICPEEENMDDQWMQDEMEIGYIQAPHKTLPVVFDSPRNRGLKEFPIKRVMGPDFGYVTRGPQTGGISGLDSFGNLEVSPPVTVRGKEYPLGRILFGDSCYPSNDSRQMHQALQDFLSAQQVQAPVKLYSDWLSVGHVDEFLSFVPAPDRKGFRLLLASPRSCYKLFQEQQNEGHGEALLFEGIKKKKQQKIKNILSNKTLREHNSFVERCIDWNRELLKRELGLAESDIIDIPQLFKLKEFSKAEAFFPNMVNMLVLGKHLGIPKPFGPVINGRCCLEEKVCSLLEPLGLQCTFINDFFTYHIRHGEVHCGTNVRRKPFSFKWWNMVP

The assay deals with PADI4, Q9UM07. The assay is described as follows: log2 enrichment score relative to parent PADI4_3 peptide (binding to PADI4); higher = tighter binding than parent. Particulars: CaCl2: 10 mM. In outline:
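A cyclic peptide library for mRNA display was built with every internal parent position randomised through NNK codons, a C-terminal HA tag, and methionine reassigned to N-methyl-alanine, then purified on anti-HA beads. A single selection round was run in triplicate against biotinylated His-tagged human PADI4 (100 nM) immobilised on beads, in HEPES/NaCl buffer containing 10 mM CaCl2, DTT, Tween and blockers, with equilibrating washes over 10–12 h at RT. Both the input and eluted libraries were sequenced. Log2 enrichment of bound over input is reported relative to parent as a mean with standard deviation.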
On to YRTHHYRHPKYCG [PADI4_3_D3T D3T], for which the log2 enrichment score was -3.58.
For the molecule YRDHHYRHPTYCG [PADI4_3_K10T K10T], the log2 enrichment score amounted to 0.237.
The value for YRDSHYRHPKYCG [PADI4_3_H4S H4S] was -2.9; that for YRSHHYRHPKYCG [PADI4_3_D3S D3S] was -3.9; that for YRDHTYRHPKYCG [PADI4_3_H5T H5T] was -3.62.
For YRDHHYRHPKTCG [PADI4_3_Y11T Y11T], the log2 enrichment score was -3.95.
For the molecule YRDHHYTHPKYCG [PADI4_3_R7T R7T], the log2 enrichment score is -1.3.
Consider YRDTHYRHPKYCG [PADI4_3_H4T H4T], for which the log2 enrichment score was -3.53.
The value for YRDHHYRTPKYCG [PADI4_3_H8T H8T] was -3.89; that for YRDHHYRHPKSCG [PADI4_3_Y11S Y11S] was -4.12; that for YRDHHTRHPKYCG [PADI4_3_Y6T Y6T] was -2.52.
On to YRDHHYRHTKYCG [PADI4_3_P9T P9T], for which the log2 enrichment score is -1.92.
The value for YTDHHYRHPKYCG [PADI4_3_R2T R2T] was -1.69.
